Measurements as given in ChEMBL document CHEMBL4888484, “Replenishing the malaria drug discovery pipeline: Screening and hit evaluation of the MMV Hit Generation Library 1 (HGL1) against asexual blood stage Plasmodium falciparum ,using a nano luciferase reporter read-out” (2022).
The whole screen tested about 4,800 compounds, of which about 420 (8.8%) showed an effect of 50% or more. The full list was thinned out, with strong results kept by preference.

Tested on: Plasmodium falciparum
Experiment: Confirmatory screen in NF54 nanoGlo assay, in single point, at 2uM, 72h
Format: functional, Erythrocyte
Conditions: timepoint 72 hour

Structure (SMILES)	% Inhibition [%]
CCN1CCN(C(=O)c2ccccc2N2CCC(NC(=O)c3cccc(Br)c3)CC2)CC1	44
Cc1ccc(-n2nc(N3CCN(C(=O)Cc4ccc(F)cc4)CC3)ccc2=O)cc1	4
Cc1c(C2=NO[C@H]3C(=O)N(c4ccc5ccccc5c4)C(=O)[C@@H]23)cnn1C	0
Cc1nc(C)c(CN2C(=O)C3CCCCC3C2=O)s1 (stereo not drawn)	-2
CC1Cc2cc(-c3ccc(CNC(=O)C(C)(O)C4CC4)cc3)ccc2O1 (stereo not drawn)	4
O=C(CC(O)c1cccc(F)c1)NCCC1CCCCO1 (stereo not drawn)	-1
CC1CCC(c2noc([C@H]3CCO[C@@H]3c3cncc(Br)c3)n2)CC1 (stereo partly drawn)	52
COC[C@@H](C)CNc1nc(C)cc(C)n1	-3
CCN(CC)c1ccc(N2C(=O)c3c(Br)c(Br)c(Br)c(Br)c3C2=O)cc1	5
CC(=O)c1ccc(NC(=O)Cn2c(-c3ccccc3)nc(C)cc2=O)cc1	4
O=S(=O)(c1ccccc1)N1CCC(Nc2ccc(Br)cc2)CC1	10
Cc1cc2nc(C)c(=O)n(CCC(=O)NCCCN(C)C3CCCCC3)c2cc1C	0
COc1cc(CNCCN2CCOCC2)ccc1OCc1ccc(C)cc1	-1
Cc1ccc(S(=O)(=O)Nc2c(S(=O)(=O)c3ccc(C)cc3)c3nc4ccccc4nc3n2CCC(C)C)cc1	98
Cc1ccc(Cc2nc(N3CCCN(C(=O)c4ccc(C)cc4)CC3)c3cnn(-c4ccccc4)c3n2)cc1	3
CCn1cc(C#N)c(=O)c2cc(F)c(N3CCN(Cc4ccccc4)CC3)cc21	69
CC(=O)c1cccc(NC(=O)c2nonc2C)c1	-11
CCC1CN(CCCN2C(=O)CNC2=O)CCC1c1ccccc1 (stereo not drawn)	0
N#Cc1nc2c(C#N)c(N)n(CCc3ccccc3)c2nc1C#N	87
COc1ccc(N2CCN(c3nc(-c4ccccc4)cs3)CC2)cc1	-6
Cn1cncc1CC(=O)Nc1ccnc(NC(=O)OC(C)(C)C)c1	96
COc1ccc(C(=O)Cn2nc(C)cc2C)cc1	-4
COc1ccnc(N2CCc3nn(C(C)C)c(=O)cc3C2)n1	-4
O=C(NCc1ccccc1)c1cnn2c3c(cnc12)CCCCCC3	2
CCOc1cc(Cl)ccc1C(=O)NC1CCN(C[C@H]2CCOC2)CC1	1

Structure (SMILES)	% Inhibition [%]
C=CCN1CCN(c2nccn3nc(-c4ccc(Cl)cc4)cc23)CC1	-3
Cc1ccc(C)n1-c1ccc(Cl)c(C(=O)NC[C@H]2COCCO2)c1	-4
COc1cc(C(=O)N2CCN(c3ccccc3)CC2)cc2occc12	-2
COc1ccccc1C1c2[nH]c3ccccc3c2C[C@H]2C(=O)N(CC(O)c3ccccc3)CC(=O)N12 (stereo partly drawn)	33
Cc1ccccc1S(=O)(=O)N1CCN(c2c(C)n(-c3ccccc3)c(=O)n(C)c2=O)CC1	1
CCOC(=O)c1ncn(C2CCN(C(=O)c3cccc(Cn4ccnc4)c3)CC2)c1N	-3
COc1ccc(NC(=O)[C@@H](C)C2CCOCC2)cc1	-6
NC(=O)c1ccc(C(F)(F)F)n(C[C@H](O)c2cc(Cl)ccc2Cl)c1=O	63
CC(C)(C)OC(=O)N1CCC2(CC1)NN=C1C=C(N3CCN(c4ccccc4F)CC3)N=CN12	-8
O=C(C[C@H]1CCC(=O)N(CC2CC2)CC1)Nc1ccccc1F	4
Cc1nonc1N(Cc1ccc(Cl)cc1Cl)S(=O)(=O)c1ccccc1	-22
CCn1c(C)c(C)c2cc(C(=O)Nc3cccc(S(=O)(=O)N4CCOCC4)c3)ccc21	0
Oc1cccc(CN[C@H]2CCCc3occc32)c1Cl	71
CC(=O)Nc1ccccc1CC(c1c[nH]c2ccccc12)c1c[nH]c2ccccc12	0
COc1ccc(-c2cc(C(=O)Nc3ncc[nH]3)n[nH]2)cc1OC	29
C1CCC(Nc2nc3nonc3nc2N2CCCCC2)CC1	1
CC(C)CC(=O)Nc1ccc2c(c1)C(N1CCC(C)CC1)=Nc1ccccc1O2	0
Cc1nc(CC(=O)Nc2cc(C3CC3)nn2-c2ccccc2)cs1	1
Cc1ccc(S(=O)(=O)N2CCC(c3csc(N)n3)CC2)cc1	-9
C[C@H](C(=O)NCc1cc(F)cc(F)c1)C1CCOCC1	-5
CN1CCc2ncnc(Nc3ccc4nc(N5CCCC5)sc4c3)c2C1	2
CC[C@H]1CN2C=NC(N3CCN(C(=O)Nc4cc(F)cc(F)c4)CC3)=CC2=N1	35
Cc1ccccc1CNC(=O)[C@H]1CCCN(c2nc3ccccc3[nH]c2=O)C1	-1
CCOC1CC(NC2CC(c3ccc(F)cc3)C2)C12CCC2 (stereo not drawn)	67
O=C(OCC(=O)N1CCN(Cc2ccccc2)CC1)c1nccc2ccccc12	1

Structure (SMILES)	% Inhibition [%]
N#Cc1ccc(N2CCN3C(=O)NCC3C2)nc1N1CCN2C(=O)NCC2C1 (stereo not drawn)	-12
COc1cccc(C(=O)N2CCCO[C@H](C(C)C)C2)c1	-9
Cc1c(Cl)cccc1NC(=O)[C@H]1CC(=O)N(c2ccc(OCc3ccccc3)cc2)C1	-3
Cc1cc2c(OC[C@@H](O)CN3CCOCC3)cccc2[nH]1	-13
CC#CCCC(=O)Nc1ccc(OC)cc1	-5
Cc1cc(C)nc(-n2nc(-c3ccc(Cl)cc3)c3c2NC(=O)C[C@@H]3c2ccc3c(c2)OCO3)n1	-7
Cc1ccc(Cn2ccn3nc(-c4ccc5c(c4)OCO5)cc3c2=O)cc1C	-9
CC1CN(C(=O)COc2ccc3oc4ccccc4c3c2)CC(C)O1 (stereo not drawn)	-3
Cc1cc(N)nc(Nc2ccc(Nc3ccccc3)cc2)n1	87
O=C1CC(C(=O)N2CCCCC2c2nc(-c3ccccc3)c[nH]2)CN1 (stereo not drawn)	3
CCn1cnnc1C1CCN([C@@H](C)C(=O)Nc2ccccc2C)CC1	-7
O=C1N[C@H]2C[C@@H](C(=O)NC[C@H]3O[C@H](CCOc4cc(-c5ccccc5)ccc41)CC[C@@H]3O)N(Cc1ccc(Cl)c(F)c1)C2	-1
CCN1CCN(c2nc(O)c3c(n2)NC(=O)C[C@H]3c2cccc(F)c2)CC1	-11
Cc1nn2c(C(F)F)cc(-c3ccc4c(c3)OCO4)nc2c1Cl	-5
CN(CCOc1ccc(Cl)cc1Cl)[C@H]1CCS(=O)(=O)C1	-7
CCOc1ccc(-n2c(CN3CCN(C(=O)c4ccco4)CC3)nc3ccccc3c2=O)cc1	3
Cc1ccccc1S(=O)(=O)c1cc2cc(Br)cc(Br)c2nc1N	0
COc1ccc2c(c1)/C(=C1/SC(C(C)=O)=C(c3ccccc3)S1)C(=S)C(C)(C)N2C(=O)Nc1ccc(Cl)c(Cl)c1	-7
Cc1nn(-c2nc3ccccc3[nH]2)c2c1[C@@H](c1cccnc1)CC(=O)N2	79
Cc1ccc([C@@H]2CC(=O)Nc3nc(N4CCN(CCO)CC4)nc(O)c32)cc1	2
O=C1C[C@H](c2cccnc2)c2cnn(C3CCCC3)c2N1	6
CC(=O)Nc1ccc(-c2cn3c4ccccc4ccc3[n+]2C)cc1	76
O=C(c1cccc(C(=O)N2CCN(C(c3ccccc3)c3ccccc3)CC2)c1)N1CCN(C(c2ccccc2)c2ccccc2)CC1	63
